Measured values taken from the OligoGym collection.

molecular target: TXNDC17; experiment: pooled miR-30 sensor sort-seq; sequence = guide strand; settings: shRNA
Also: reference of the scale not given here.

Row | Sequence | sensor-assay potency score (higher = more potent)
1 | ATTGATACTAGAACAAATCAGG | -0.62
2 | TTTCTGAAGTCATTATTTGGAT | -0.595
3 | AGTAGATGAACACACATCCTTC | -1.77
4 | TTACTTTCAAGTTTTTTCTGAA | 0.123
5 | TTTTCTGAAGTCATTATTTGGA | -0.354
6 | TTAAGTAGTGTAGGCACTGCTG | -0.868
7 | TTTTTCTGAAGTCATTATTTGG | -1.37
8 | TAGATGAACACACATCCTTCAC | -0.655
9 | TTCTGAAGTCATTATTTGGATC | -0.868
10 | TAAGTAGTGTAGGCACTGCTGT | -0.733
11 | AAGACACTCAGATTCTACCAGT | -0.12

molecular target: TXNDC2; experiment: as above; settings: shRNA

Row | Sequence | sensor-assay potency score (higher = more potent)
12 | TAGGATGTCACCCTCCTTGGAT | -0.739
13 | AAGAATGGTCTGATGGTCCTGC | 0.56
14 | TTTTTTATAAAACTGAAAGGTT | -0.527
15 | TTTTATAAAACTGAAAGGTTGG | -0.0568
16 | TTTCCAAGAACTCTAGGGCCAG | -0.912
17 | TTCTTCTGAGGACTTGGGGAGG | -1.18
18 | TTCTTCTTCAGGCTTTAGGATG | -1.62
19 | TTCCAAGAACTCTAGGGCCAGG | -1.16
20 | TTGGGGATGTCAATCTCCTTGG | -0.981
21 | TTTTTCTGAGGACTTGGGGAGG | -1.18
22 | TCTTCTGAGGACTTGGGGCTGT | -0.284
23 | TCTTCTAGGGACTTGGGGCTGT | -0.62

molecular target: UBA1; experiment: as above; settings: shRNA

Row | Sequence | sensor-assay potency score (higher = more potent)
24 | TACTTTGACCTGACTGACGATG | -0.507
25 | TTGGTGAGCACCACCACCTGGA | 0.0519
26 | TTCTTAGGTACTTTGACCTGAC | 0.097
27 | TTTAACTTCGTGACATCCCAGG | -0.746
28 | ATTCTTGTAGGAGTCAAGCTGT | 0.0651
29 | TATAGTACTGGTGACGTGGTGC | 0.491
30 | TATGTCTGCTTCACTGCCGTTC | -0.544
31 | TTGACATCAAAGGTGAGCGGGT | -0.267
32 | TTCCGGTAGTAGACACAGCGGC | -0.978
33 | TTCTTGAGCAGCTCACAGCCAA | -0.992
34 | TTAGGTACTTTGACCTGACTGA | -0.00997
35 | TTCTCTTGCAGGTCTGAGCCAA | -0.695

molecular target: UBA3; experiment: as above; settings: shRNA

Row | Sequence | sensor-assay potency score (higher = more potent)
36 | TTACATACTCAATACAGTGTTC | -0.397
37 | TATATTGTGATGCTCTCTCTAG | -0.466
38 | TTCTTGTCCATCAACAAGCCCC | -0.667
39 | TTAAAATCTTGAATCTTGTTGA | 0.888
